Results filed as inconclusive are left out. Activity calls are given as the source filed them. Unless noted, calls follow the shape of the full dose curve.
How the values were obtained:
[1] = Inducers of the Endoplasmic Reticulum Stress Response (ERSR) in human glioma: Validation (AID 504836; active = well fitted curve in the direction sought with a large enough effect)
How it was run: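 Stably transfected U87-MG glioma cells carrying a GRP78-based luciferase sensor; 16 h compound incubation. Luminescence end-point read 10 min after Bright-Glo addition at room temperature.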

[2] = qHTS for Inhibitors of the Functional Ribonucleoprotein Complex (vRNP) of Lassa (LASV) Arenavirus: LASV Primary Screen - GLuc reporter signal (AID 1347082; calls by dose curve; tested in HEK293 reporter line; also: series mostly up to about 57 µM; nearly all actives have a fitted effect of over 60% in size)
[3] = qHTS for Inhibitors of the Functional Ribonucleoprotein Complex (vRNP) of Lassa (LASV) Arenavirus: Viability assay - alamar blue signal for LASV Primary Screen (AID 1347083; calls by dose curve; tested in HEK293 reporter line; also: series mostly up to about 57 µM; nearly all actives have a fitted effect of over 80% in size)
[4] = qHTS for Inhibitors of the Functional Ribonucleoprotein Complex (vRNP) of Lymphocytic Choriomeningitis Arenaviruses (LCMV): Viability assay - alamar blue signal for LCMV Primary Screen (AID 1347085; calls by dose curve; tested in HEK293 reporter line; also: series mostly up to about 57 µM; nearly all actives have a fitted effect of over 80% in size)
[5] = biological target: Nucleoprotein (Lymphocytic choriomeningitis virus (strain Armstrong)) (UniProt P09992); experiment: qHTS for Inhibitors of the Functional Ribonucleoprotein Complex (vRNP) of Lymphocytic Choriomeningitis Arenaviruses (LCMV): LCMV Primary Screen - GLuc reporter signal (AID 1347086); also: series mostly up to about 57 µM; nearly all actives have a fitted effect of over 70% in size
Chain of Nucleoprotein (Lymphocytic choriomeningitis virus (strain Armstrong)) (P09992 whole entry, looked up): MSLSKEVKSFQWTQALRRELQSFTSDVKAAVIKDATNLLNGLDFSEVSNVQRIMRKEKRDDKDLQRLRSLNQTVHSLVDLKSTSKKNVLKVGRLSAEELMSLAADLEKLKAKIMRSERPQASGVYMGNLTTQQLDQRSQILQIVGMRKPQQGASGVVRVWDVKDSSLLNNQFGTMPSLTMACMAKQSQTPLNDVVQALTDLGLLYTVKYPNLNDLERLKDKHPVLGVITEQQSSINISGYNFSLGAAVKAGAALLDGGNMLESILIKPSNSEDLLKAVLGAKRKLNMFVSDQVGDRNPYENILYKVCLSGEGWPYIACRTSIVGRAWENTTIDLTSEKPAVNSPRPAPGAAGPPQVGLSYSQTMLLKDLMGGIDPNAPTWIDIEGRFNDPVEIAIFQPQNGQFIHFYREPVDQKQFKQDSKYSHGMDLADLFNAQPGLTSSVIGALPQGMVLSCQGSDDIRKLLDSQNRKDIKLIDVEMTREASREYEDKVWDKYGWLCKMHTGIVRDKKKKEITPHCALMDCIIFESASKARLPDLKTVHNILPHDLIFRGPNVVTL

Measured: Potency

CSc1nc(N)c2ncn([C@@H]3O[C@H](COP(=O)(O)OP(=O)(O)OP(=O)(O)O)[C@@H](O)[C@H]3O)c2n1
inactive: all assays above

CO/S(=N\S(=O)(=O)c1ccc(Cl)cc1)c1ccc([N+](=O)[O-])cc1 (stereo not given)
inactive: all assays above

OCC1O[C@H]([S-])[C@H](O)[C@@H](O)[C@@H]1O.[Au+] (stereo not given in full)
inactive: all assays above

C[N+](C)(C)CCOP(=O)(O)OP(=O)([O-])OC[C@H]1O[C@@H](n2ccc(N)nc2=O)[C@H](O)[C@@H]1O
inactive: all assays above

CN(C)c1ccc(/C=C2\C(=O)Nc3ccccc32)cc1
inactive: all assays above

N#C/C(=C\c1ccc(-c2cc(Cl)ccc2Cl)o1)C(=O)Nc1cccc2ncccc12
inactive: all assays above

Nc1ncnc2c1nc(Sc1ccc(Cl)cc1)n2[C@H]1OC2COP(=O)(O)O[C@@H]2C1O (stereo not given in full)
inactive: all assays above

NCC(O)C1CCCCCCC1 (stereo not given)
inactive: all assays above

Cc1nn(-c2ccccc2)c(C)c1/C=N/N1CCN(Cc2ccccc2)CC1
inactive: all assays above

Cc1nc2sccn2c(=O)c1CCN1CCC(=C(c2ccccc2)c2ccc(F)cc2)CC1
inactive: all assays above

O=c1[nH]c(=S)[nH]c(-c2ccccc2)c1Cc1c(O)ccc2ccccc12
inactive: all assays above

CN1CC(O)C(O)C(O)C1CO (stereo not given)
inactive: all assays above

NC[C@H]1O[C@@H](n2cnc3c(N)ncnc32)[C@H](O)[C@@H]1O
inactive: all assays above

CCN(CC)CCNC(=O)c1ccc(NS(C)(=O)=O)cc1
inactive: all assays above

CCc1c(C(=O)NCCc2ccc(N3CCCCC3)cc2)[nH]c2ccc(Cl)cc12
inactive: all assays above

OC[C@H]1O[C@H](n2cnc3c(N[C@H]4CCC[C@@H]4O)ncnc32)[C@H](O)[C@@H]1O
inactive: all assays above

CCCCCCCCCCC(C)(C)C(=O)Nc1c(OC)cc(OC)cc1OC
inactive: all assays above

C#CC(N)CCC(=O)O (stereo not given)
inactive: all assays above

OC[C@H]1O[C@@H](n2cnc3c(Nc4ccccc4)ncnc32)[C@H](O)[C@@H]1O
inactive: all assays above

O=c1ccn([C@@H]2O[C@H](COP(=O)(O)OP(=O)(O)O)[C@@H](O)[C@H]2O)c(=O)[nH]1
inactive: all assays above

CCc1ccc2c(-c3cccc(Cl)c3)nc(=O)n(CC)c2n1
inactive: all assays above

COc1ccc2c(c1)CCC1C2CC[C@@]2(C)C1CC[C@@H]2NCCCCCCN1C(=O)CCC1=O (stereo not given in full)
inactive: all assays above

C[C@](Cc1ccc(O)c(O)c1)(NN)C(=O)O
inactive: all assays above

O=C1NC(=O)/C(=C/c2ccc3c(c2)OC(F)(F)O3)S1
inactive: all assays above

N[C@@H](Cn1ccc(=O)c(O)c1)C(=O)O
inactive: all assays above

CNC(=O)[C@H]1O[C@@H](n2cnc3c(NCc4cccc(I)c4)ncnc32)[C@H](O)[C@@H]1O
inactive: all assays above

CCCC1(C)C(C#N)(C#N)C1(C#N)C#N
inactive: all assays above

COc1cc2nc(N3CCN(C(=O)OCc4ccccc4)C(C(=O)NC(C)(C)C)C3)nc(N)c2cc1OC (stereo not given)
inactive: all assays above

CNc1ncnc2c1ncn2[C@@H]1O[C@H](CO)[C@@H](O)[C@H]1O
inactive: all assays above

COc1cccc2c1[C@@H]1CN(CCCCn3c(=O)[nH]c4c(sc5ncc(-c6ccccc6)nc54)c3=O)C[C@@H]1CO2
inactive: all assays above

CC(COc1ccc(/C=C/c2ccccc2)cc1)[N+](C)(C)C (stereo not given)
inactive: all assays above

Fc1cccc(/C=N/N=C/c2cccc(F)c2)c1
inactive: all assays above

Oc1cc2c(c(Cl)c1O)CCNCC2c1ccccc1 (stereo not given)
inactive: all assays above

O=[N+]([O-])c1ccc(CSc2ncnc3c2ncn3[C@@H]2O[C@H](CO)[C@@H](O)[C@H]2O)cc1
inactive: all assays above
